Consider nine compounds from PubChem BioAssay.

For some of these results: Potency and affinity values are given separately. Some of the results follow. Activity calls are given as the source filed them.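 How the source made its calls, unless noted: active means dose curve with midpoint inside tested range, moderate steepness, plateau gap beyond fit error, low compound glow and bead-link interference; inactive means the rest.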

Assay [1] in a line: RPL19A-GFP modulators, yeast TOR pathway, confirmation, cell-based, S. cerevisiae, flow cytometry, cherry picks, mother/daughter gates (AID 2270;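 active means GFP response below 50% of the DMSO control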). The settings on record: S. cerevisiae RPL19A-GFP strain, 3 h, at 10 µM, stronger effect = lower value, 100 = same GFP as DMSO wells. (A flow cytometer gives signals particle by particle.)
Assay [2] is described as follows: LAP4-GFP expression modulators in yeast, confirmation, cell-based, cherry picks, flow cytometry, mother/daughter gates (AID 2271;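 active means GFP response above 150% of the DMSO control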;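 further: ratio of sample to DMSO plate mean so 100% equals DMSO level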). The following applies: S. cerevisiae LAP4-GFP strain, 3 h, at 10 µM, stronger effect = higher value.
The nature of assay [3]: modulators of MEP2-GFP levels in yeast, confirmation, S. cerevisiae, flow cytometry GFP, cherry picks (AID 2272;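 active means GFP response above 150% of the DMSO control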;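 further: ratio of well signal to plate DMSO mean so 100% equals DMSO level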). The settings on record: S. cerevisiae MEP2-GFP strain, 3 h, at 10 µM, stronger effect = higher value.
A short description of assay [4]: AGP1-GFP expression modulators, hit retest, confirmation, cell-based, flow cytometry, S. cerevisiae, cherry picks (AID 2273;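 active means GFP response above 150% of the DMSO level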;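 further: median GFP channel fluorescence over the whole cell population gate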). The settings on record: S. cerevisiae AGP1-GFP strain, 3 h, at 10 µM.
Assay [5] is described as follows: modulators of CIT2-GFP expression in yeast, confirmation, S. cerevisiae, GFP fusion, cherry picks, mother/daughter gates (AID 2274;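 active means GFP response above 150% of the DMSO level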). The following applies: S. cerevisiae CIT2-GFP strain, flow cytometry, 3 h, at 10 µM, stronger effect = higher value.
For assay [6], the target named is Cell division control protein 42 homolog (Homo sapiens) (UniProt P60953). The assay can be described thus: activated mutant Cdc42 GTP-binding inhibitors, dose response, biochemical, multiplex bead flow cytometry, Bodipy-FL-GTP (AID 1333;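 active means fitted half-maximal concentration within the tested dose range, moderate curve steepness, a statistically real signal drop, and little compound fluorescence or tag-binding interference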). The following applies: bead-based flow cytometry; series mostly up to 100 µM.
Assay [7] shares this target. The assay can be described thus: wildtype Cdc42 GTP-binding inhibitors, dose response, biochemical, multiplex bead flow cytometry, Bodipy-FL-GTP (AID 1334;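 active means fitted half-maximal concentration within the tested range, moderate curve steepness, significant signal drop, and little compound fluorescence or bead-linkage interference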). The following applies: bead-based flow cytometry, Bodipy-FL-GTP binding to GST-Cdc42; at 100 µM (top of the series).
Assay [8] has as its system Ras-related protein Rab-7a (dog), GTP binding. The assay can be described thus: Rab7 GTP binding inhibitors, potency, dose response, biochemical, wildtype, multiplex bead flow cytometry (AID 1336; call rule not given here). The following applies: bead-based flow cytometry, fluorescent GTP binding to Rab7; series mostly up to 100 µM.
For assay [9], the target named is Ras-related C3 botulinum toxin substrate 1 (Homo sapiens) (UniProt P63000). The assay can be described thus: wildtype Rac1 GTP binding inhibitors, dose response, biochemical, multiplex bead flow cytometry (AID 1340). The following applies: GST-Rac1 beads, Bodipy-FL-GTP binding; at 100 µM (top of the series).
The target of assay [10] is GTPase HRas (Homo sapiens) (UniProt P01112). The assay can be described thus: activated Ras mutant GTP binding inhibitors, dose response, biochemical, multiplex bead flow cytometry (AID 1341;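 active means dose-response curve with midpoint inside the tested range, moderate steepness, significant amplitude and little compound fluorescence or bead-attachment interference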;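 further: GST-tagged constitutively activated Ras mutant immobilized on beads and multiplexed with other GTPases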). The following applies: bead-based flow cytometry, Bodipy-FL-GTP binding; series mostly up to 100 µM.
Assay [11] is described as follows: disruption of biotin probe capture by avidin, counter-screen for RGS protein interaction modulators, biochemical, flow cytometry, bead-based (AID 1783;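 active means inhibition above 50%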;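 further: median green fluorescence of gated singlet beads compared with DMSO control wells; 0% = DMSO wells and 100% = complete loss of bead fluorescence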). The settings on record: streptavidin beads, fluorescein-biotin binding, at 10 µM, stronger effect = higher value.
Assay [12] deals with Guanine nucleotide-binding protein G(o) subunit alpha (Homo sapiens) (UniProt P09471). The assay can be described thus: RGS8-Galphao binding modulators, confirmation, biochemical, multiplexed bead flow cytometry, single concentration (AID 1836; in the data active means binding response below about 72% or above about 130%; inactive means in between;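 further: Galphao activated as GDP AlF4 complex before binding bead RGS8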). The following applies: bead-based flow cytometry RGS8-Galphao binding, fluorescence; at 10 µM; actives lie on both sides.
Assay [13] has the same target. The assay can be described thus: RGS7-Galphao binding modulators, confirmation, biochemical, multiplexed bead flow cytometry, single concentration (AID 1837; in the data active means response below about 75% or above about 130%; inactive means in between;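 further: fluorescent Galphao activated with GDP and aluminum fluoride binding bead-coupled RGS7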). The settings on record: bead-based flow cytometry RGS7-Galphao binding; at 10 µM; actives lie on both sides.
The target in assay [14] is Regulator of G-protein signaling 16 (Homo sapiens) + Guanine nucleotide-binding protein G(o) subunit alpha (Homo sapiens) (UniProt O15492+P09471). The assay can be described thus: modulators of RGS16-Galphao protein binding, confirmation, biochemical, single concentration, multiplexed bead flow cytometry (AID 1838; in the data active means response below about 74% or above about 130%; inactive means in between;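 further: Galphao activated as the GDP aluminium fluoride complex binding bead-coupled RGS16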). The settings on record: bead-based flow cytometry, at 10 µM, actives lie on both sides.

Assay [15] concerns the target Guanine nucleotide-binding protein G(o) subunit alpha (Homo sapiens) (UniProt P09471). Description: modulators of RGS4-Galphao protein binding, confirmation, biochemical, single concentration, multiplexed bead flow cytometry (AID 1840; in the data active means binding response below about 74% or above about 130%; inactive means in between). The following applies: at 10 µM, actives lie on both sides.
Assay [16] concerns the target Guanine nucleotide-binding protein G(o) subunit alpha (Homo sapiens) + Regulator of G-protein signaling 19 (Homo sapiens) (UniProt P09471+P49795). Description: regulators of RGS19-Galphao binding, confirmation, biochemical, single point, multiplexed bead flow cytometry (AID 1841; in the data active means response below about 50% or above about 160%; inactive means in between;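 further: 100% = no compound control and 0% = blank background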). The settings on record: bead-based flow cytometry RGS19-Galphao binding; at 10 µM; actives lie on both sides.

The mark [17] stands for this setting: measured here: daughter cell gate.
Setting [18] is: measured here: mother cell gate.
[19] abbreviates: measured here: daughter cell gate response.
[20] abbreviates: measured here: mother cell gate response.

Chain of Cell division control protein 42 homolog (Homo sapiens) (P60953 whole entry, looked up): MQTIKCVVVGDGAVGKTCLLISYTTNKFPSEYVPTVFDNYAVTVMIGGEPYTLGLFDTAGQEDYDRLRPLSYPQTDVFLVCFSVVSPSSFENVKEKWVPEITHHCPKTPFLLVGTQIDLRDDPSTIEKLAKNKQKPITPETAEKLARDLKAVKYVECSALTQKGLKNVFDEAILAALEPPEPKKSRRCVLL
Chain of Guanine nucleotide-binding protein G(o) subunit alpha (Homo sapiens) (P09471 whole entry, looked up): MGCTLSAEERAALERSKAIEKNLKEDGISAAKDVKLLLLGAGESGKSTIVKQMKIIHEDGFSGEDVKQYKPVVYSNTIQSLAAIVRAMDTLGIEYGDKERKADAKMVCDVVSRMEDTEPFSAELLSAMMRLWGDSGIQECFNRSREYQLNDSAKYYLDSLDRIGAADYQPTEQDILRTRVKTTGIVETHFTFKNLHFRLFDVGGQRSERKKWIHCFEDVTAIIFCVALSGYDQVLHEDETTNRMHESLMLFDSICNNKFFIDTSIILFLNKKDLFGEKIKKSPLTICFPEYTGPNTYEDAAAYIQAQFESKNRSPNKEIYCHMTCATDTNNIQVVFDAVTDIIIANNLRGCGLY
Chain of Regulator of G-protein signaling 16 (Homo sapiens) + Guanine nucleotide-binding protein G(o) subunit alpha (Homo sapiens) (O15492 whole entry, looked up): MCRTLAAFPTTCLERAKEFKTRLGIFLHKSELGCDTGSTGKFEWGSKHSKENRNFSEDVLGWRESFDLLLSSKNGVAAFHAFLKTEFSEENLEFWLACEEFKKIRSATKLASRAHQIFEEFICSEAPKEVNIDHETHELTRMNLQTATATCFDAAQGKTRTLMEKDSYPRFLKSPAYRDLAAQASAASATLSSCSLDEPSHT
Chain of Regulator of G-protein signaling 16 (Homo sapiens) + Guanine nucleotide-binding protein G(o) subunit alpha (Homo sapiens) (P09471 whole entry, looked up): as the sequence (P09471 whole entry, looked up) above
Chain of Guanine nucleotide-binding protein G(o) subunit alpha (Homo sapiens) + Regulator of G-protein signaling 19 (Homo sapiens) (P09471 whole entry, looked up): as above
Chain of Guanine nucleotide-binding protein G(o) subunit alpha (Homo sapiens) + Regulator of G-protein signaling 19 (Homo sapiens) (P49795 whole entry, looked up): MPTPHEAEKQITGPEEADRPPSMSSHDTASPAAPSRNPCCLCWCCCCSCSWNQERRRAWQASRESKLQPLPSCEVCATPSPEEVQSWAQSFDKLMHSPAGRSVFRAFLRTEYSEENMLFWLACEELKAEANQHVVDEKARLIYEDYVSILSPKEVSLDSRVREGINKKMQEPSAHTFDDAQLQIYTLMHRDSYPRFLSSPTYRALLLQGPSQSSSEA

Consider `C[C@]12CC[C@@H](O)C[C@@H]1CC[C@@H]1[C@@H]2CC[C@]2(C)[C@@H](O)CC[C@@H]12`, for which the GFP response vs DMSO is 92.2% (inactive) in assay [1], 87.3% in assay [1] (setting [17]), 94.1% in assay [1] (setting [18]) and 89.9% (inactive) in [3]. Further, the GFP response relative to DMSO in assay [2] was 112% (inactive); in assay [2] (setting [19]), 107%; in assay [2] (setting [20]), 119%. In addition, the GFP response, % of DMSO in assay [4] was 90% (inactive); in [5] it was 85.5% (inactive); in assay [5] (setting [17]) it was 86.2%; in [5] (setting [18]), 87.8%.
Regarding `CC12CN3CC(C)(CN(C1)C31CCOCC1)C2=O`, the GFP response vs DMSO was 95.6% (inactive) in assay [1], 96.9% in assay [1] (setting [17]), 96.6% in assay [1] (setting [18]) and 96.2% (inactive) in assay [3]. The GFP response relative to DMSO was 99.2% (inactive) in assay [2], 97.6% in assay [2] (setting [19]) and 100% in [2] (setting [20]). In addition, the GFP response, % of DMSO in assay [4] is 99.5% (inactive); in assay [5] it was 101% (inactive); in assay [5] (setting [17]) it was 103%; in assay [5] (setting [18]), 101%.
Turning to `CCCCN1C(=O)/C(=C\c2ccco2)C(=O)N(CCc2ccccc2)C1=O`, the compound was called inactive in [6], in assay [8] and in assay [10]. Also, the fluorescence, percent of control (lower = inhibition) in assay [7] is 77.8%. The compound also gave a GTP binding signal, raw median fluorescence (lower = inhibition) (MCF (arbitrary fluorescence units)) in [9] of 129.
Take `Cc1cc(OCCCn2cc(C(=O)O)c3ccccc32)ccc1Cl`: the compound was classed as inactive in assay [6], in assay [8] and in assay [10]. For the same compound, the fluorescence, percent of control (lower = inhibition) in [7] is 58.1%. This compound had a GTP binding signal, raw median fluorescence (lower = inhibition) (MCF (arbitrary fluorescence units)) in [9] of 28.5.
Turning to `O=C(O)c1cn(Cc2ccc(Cl)cc2)c2ccccc12`, the result in assay [6], in assay [8] and in assay [10] was inactive. The compound also yielded a fluorescence, percent of control (lower = inhibition) in assay [7] of 76.5%. The compound also displayed a GTP binding signal, raw median fluorescence (lower = inhibition) (MCF (arbitrary fluorescence units)) in assay [9] of 77.6.
What is called inhibition is the drop in the measured response relative to a control, in per cent. As to `Nc1ccc(C(=O)N/N=C2/CN3CCC2CC3)cc1`, the inhibition in assay [11] was -1.4% (inactive). The results for the binding response (% of control) in [12] and in [15] were 102% (inactive) and 100% (inactive), respectively. Moreover, the response (percent of control binding) in [13] is 98.3% (inactive); in assay [16], 92.4% (inactive). In addition, the response (% of control binding) in [14] is 99.4% (inactive).
For the compound `O=C(O)c1cn(Cc2ccc(Br)cc2)c2ccccc12`, the outcome in assay [6], in assay [8] and in assay [10] was inactive. In assay [7], the fluorescence, percent of control (lower = inhibition) stood at 91.7%. Also, the GTP binding signal, raw median fluorescence (lower = inhibition) (MCF (arbitrary fluorescence units)) in assay [9] was determined as 74.
As for `CCOCCCn1c(N)c(C(=O)Nc2sc3c(c2C(=O)OC)CCCC3)c2nc3ccccc3nc21`, the result in assay [6], in assay [8] and in assay [10] was inactive. In assay [7], this compound gave a fluorescence, percent of control (lower = inhibition) of 64.4%. Further, in assay [9], the GTP binding signal, raw median fluorescence (lower = inhibition) (MCF (arbitrary fluorescence units)) is 127.
Regarding `CCN(CC)c1ccc(/C=N/c2sc3c(c2C#N)C2CCN3CC2)c(O)c1`, the compound was classed as inactive in assay [6], in assay [8] and in assay [10]. This compound yielded a fluorescence, percent of control (lower = inhibition) in [7] of 91.1%. The same compound showed a GTP binding signal, raw median fluorescence (lower = inhibition) (MCF (arbitrary fluorescence units)) in assay [9] of 248.
